The values that follow come from PubChem BioAssay.

Each structure is given as a SMILES string. A number with no mark means an inactive call. The source made the active and inactive calls.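 The calls were made as follows, unless noted: active = at least 20% inhibition of 6-phosphogluconate dehydrogenase activity; inactive = the rest.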

Assay [1] is described as follows: stimulators of insulin release from INS-1E, primary screen, cell-based, 5 mM glucose, NPC library (AID 1117329;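 active = compound raises insulin release from rat beta cells at 5 mM glucose, no numeric limit stated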; also: reference of the scale not given here). The following applies: rat INS-1E insulin secretion, at 10 µM, active compounds read high.
Assay [2] in a line: growth inhibition of GSK3B-pretreated HCT116 cells – cell-based, CellTiter-Glo, 0.2 to 20 µM (AID 1117336;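 active = compounds lowering colon cancer cell viability after pretreatment blocking the GSK3B kinase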). Particulars: HCT116 viability after GSK3B inhibitor, at 20 µM, active compounds read high.
Assay [3] can be described thus: inhibition of endothelial tube formation, primary screen, imaging, VEGF stimulated, CD31 staining, tube area, NPC library (AID 1117340;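 active = compound that reduces growth-factor-driven endothelial tube area in a mixed cell culture, no cutoff stated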). Particulars: VEGF-stimulated ADSC/ECFC co-culture, at 10 µM, active compounds read high.
Assay [4] is described as follows: GLP1 release stimulators, primary, NCI-H716, NPC library (AID 1117341;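 active = compound raises GLP1 secretion from the human gut endocrine cells, with no numeric limit stated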; also: reference of the scale not given here). The following applies: NCI-H716 cells, at 10 µM, active compounds read high.
Assay [5] in a line: HCT116 colon cancer cell growth inhibition, primary screen, CellTiter-Glo luminescence, NPC library (AID 1117342;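 active = compounds that lower survival of HCT116 colon cancer cells in the luminescence readout, no numeric limit stated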). The following applies: at 20 µM (top of the series).
Assay [6] in a line: reduced SW480 viability measured with CellTiter-Glo, NPC library, primary (AID 1117343;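 active = compounds that lower viability of the colon cancer cells in the luminescence readout, with no numeric limit stated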). Particulars: CellTiter-Glo luminescence; at 20 µM (top of the series).
The nature of assay [7]: NPC library primary testing for decreased DLD-1 cell viability via CellTiter-Glo (AID 1117346;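 active = compounds that lower survival of DLD-1 colon cancer cells in the luminescence readout, no cutoff given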). The following applies: DLD-1 viability, CellTiter-Glo luminescence; at 20 µM (top of the series).
The target of assay [8] is 6-phosphogluconate dehydrogenase, decarboxylating (Homo sapiens) (UniProt P52209). Description: inhibition of human phosphogluconate dehydrogenase – biochemical, recombinant enzyme, NADPH absorbance, primary screen (AID 1159550). The following applies: recombinant 6PGD, NADPH absorbance 341 nm; at 10 µM; active compounds read high.
Sequence of 6-phosphogluconate dehydrogenase, decarboxylating (Homo sapiens) (P52209 whole entry, looked up): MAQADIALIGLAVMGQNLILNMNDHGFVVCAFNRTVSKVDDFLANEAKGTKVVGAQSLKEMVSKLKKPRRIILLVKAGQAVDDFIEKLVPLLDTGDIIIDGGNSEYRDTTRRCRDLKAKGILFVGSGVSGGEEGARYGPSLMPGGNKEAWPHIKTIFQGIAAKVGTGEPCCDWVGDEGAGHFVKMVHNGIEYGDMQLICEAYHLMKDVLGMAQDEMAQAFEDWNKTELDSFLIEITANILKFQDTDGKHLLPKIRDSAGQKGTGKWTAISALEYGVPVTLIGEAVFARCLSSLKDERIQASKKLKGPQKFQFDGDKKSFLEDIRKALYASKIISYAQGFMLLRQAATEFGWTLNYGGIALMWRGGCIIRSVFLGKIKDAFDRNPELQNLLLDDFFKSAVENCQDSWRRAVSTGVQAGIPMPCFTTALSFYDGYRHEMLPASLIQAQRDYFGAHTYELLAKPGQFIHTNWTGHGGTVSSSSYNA

Regarding `CCCCC1C(=O)N(c2ccccc2)N(c2ccccc2)C1=O`, the insulin secretion stimulation in assay [1] is -1.7%. In assay [2], the viability decrease was -11.7%. In addition, the tube area decrease in assay [3] was 0.7%. Further, in assay [4], the GLP1 secretion stimulation is -3.3%. Moreover, the inhibition of viability in assay [5] was 9.25%. The viability decrease (inhibition) in assay [6] is 13.6%; in assay [7], -12.9%. Moreover, in assay [8], the inhibition was 1.47%.
Consider `C=Cc1c(C)c2cc3[nH]c(cc4nc(cc5nc(cc1[nH]2)C(C)=C5CCC(=O)O)C(CCC(=O)O)=C4C)c(C)c3C=C`, for which, in assay [1], the insulin secretion stimulation was -1.6%. In addition, the viability decrease in assay [2] is 37.8%. The tube area decrease in assay [3] is -597%. The GLP1 secretion stimulation in assay [4] is 117% (active). In addition, the inhibition of viability in assay [5] was 73.5% (active). For the same compound, the viability decrease (inhibition) was 120% (active) in assay [6] and 93% (active) in assay [7]. In assay [8], the inhibition was 16.8%.
Take `COc1cc(/C=C/C(=O)CC(=O)/C=C/c2ccc(O)c(OC)c2)ccc1O`: in assay [1], the insulin secretion stimulation was 1.35%. In addition, the viability decrease in assay [2] is 26.1%. Further, the tube area decrease in assay [3] was -1.2%. For the same compound, the GLP1 secretion stimulation in assay [4] was -0.1%. The inhibition of viability in assay [5] was 11.9%. The values for the viability decrease (inhibition) in assay [6] and in assay [7] were -4.1% and -7.3%, respectively. The inhibition in assay [8] was 8.75%.
`CCN(CC)C(=O)N1CCN(C)CC1`: the insulin secretion stimulation in assay [1] was -1.8%. The viability decrease in assay [2] is -3.6%. The tube area decrease in assay [3] is -3.8%. In addition, in assay [4], the GLP1 secretion stimulation was 4.4%. Further, the inhibition of viability in assay [5] is 5.3%. Also, the values for the viability decrease (inhibition) in assay [6] and in assay [7] were 53.1% (active) and -2.05%, respectively. Besides, the inhibition in assay [8] is 10.8%.
As for `CCCN(CCC)C(=O)C(CCC(=O)O)NC(=O)c1ccccc1` (centres undefined), the insulin secretion stimulation in assay [1] was 1.3%. Also, in assay [2], the viability decrease was -11.7%. Also, in assay [3], the tube area decrease is -25.9%. Also, the GLP1 secretion stimulation in assay [4] was 0.4%. For the same compound, the inhibition of viability in assay [5] was -4.15%. Besides, the results for the viability decrease (inhibition) in assay [6] and in assay [7] were -0.1% and -14.6%, respectively. For the same compound, the inhibition in assay [8] was 1.53%.
As to `CC(N)C(=O)OC(C)(C)Cc1ccc(Cl)cc1` (centres undefined), in assay [1], the insulin secretion stimulation was 4.8%. Besides, the viability decrease in assay [2] is 7.1%. Further, in assay [3], the tube area decrease was -6.7%. Further, in assay [4], the GLP1 secretion stimulation is 5.8%. The inhibition of viability in assay [5] was 50% (active). Besides, the figures for the viability decrease (inhibition) in assay [6] and in assay [7] were 13.1% and 20.6%, respectively. In addition, the inhibition in assay [8] is -7.62%.
`CO[C@]12C[C@@H](COC(=O)c3cncc(Br)c3)CN(C)[C@@H]1Cc1cn(C)c3cccc2c13`: in assay [1], the insulin secretion stimulation is 8.2%. Besides, in assay [2], the viability decrease is 8.4%. The tube area decrease in assay [3] is 0.8%. In addition, the GLP1 secretion stimulation in assay [4] is 7.1%. Besides, in assay [5], the inhibition of viability is 43.7%. For the same compound, the viability decrease (inhibition) in assay [6] is 76.9% (active); in assay [7], 23.6%. The inhibition in assay [8] is 6.31%.
Take `CCC(=O)c1c(O)cc(O)cc1O`: the insulin secretion stimulation in assay [1] was 3.7%. Further, the viability decrease in assay [2] was -16.4%. Moreover, the tube area decrease in assay [3] is 4.6%. For the same compound, the GLP1 secretion stimulation in assay [4] is -2%. Besides, in assay [5], the inhibition of viability was 21.1%. Further, the viability decrease (inhibition) in assay [6] was 21.5%; in assay [7], 2.4%. Further, in assay [8], the inhibition was 8.94%.
As for `CO[C@@]1(NC(=O)C(C(=O)O)c2ccc(O)cc2)C(=O)N2C(C(=O)O)=C(CSc3nnnn3C)CO[C@@H]21` (some centres undefined), in assay [1], the insulin secretion stimulation was -0.4%. Further, in assay [2], the viability decrease is 23.9%. Also, the tube area decrease in assay [3] is 10.2%. For the same compound, the GLP1 secretion stimulation in assay [4] is 1.3%. Moreover, the inhibition of viability in assay [5] is 2.9%. Moreover, the viability decrease (inhibition) in assay [6] was 25.1%; in assay [7], -26%. Besides, the inhibition in assay [8] was 3.95%.
Take `CO[C@@]1(NC(=O)CSCC#N)C(=O)N2C(C(=O)O)=C(CSc3nnnn3C)CS[C@@H]21`: the insulin secretion stimulation in assay [1] is -1.4%. The viability decrease in assay [2] is -2.9%. Besides, the tube area decrease in assay [3] was -0.3%. Moreover, in assay [4], the GLP1 secretion stimulation is -2.4%. Besides, the inhibition of viability in assay [5] is -6.4%. Further, the viability decrease (inhibition) in assay [6] is -7.4%; in assay [7] it was -14.4%. Also, the inhibition in assay [8] was -6.33%.
Turning to `O=C1c2c(O)cccc2Cc2cccc(O)c21`, the insulin secretion stimulation in assay [1] is 0.8%. For the same compound, in assay [2], the viability decrease was 38.5%. Besides, in assay [3], the tube area decrease was 108% (active). Besides, in assay [4], the GLP1 secretion stimulation is -2.2%. Also, the inhibition of viability in assay [5] was 30.9%. Besides, the viability decrease (inhibition) in assay [6] was 61.6% (active); in assay [7] it was 53.6% (active). In addition, in assay [8], the inhibition is -1.39%.
As to `Cc1c(N(C)CS(=O)(=O)O)c(=O)n(-c2ccccc2)n1C`, the insulin secretion stimulation in assay [1] was -0.6%. Also, the viability decrease in assay [2] is 1.05%. Also, the tube area decrease in assay [3] is -53.1%. Also, in assay [4], the GLP1 secretion stimulation was 2.4%. In addition, the inhibition of viability in assay [5] is 3%. Besides, the viability decrease (inhibition) in assay [6] was 23.9%; in assay [7], 3.35%. The inhibition in assay [8] is 19.3%.
In the case of `C[C@](N)(Cc1ccc(O)cc1)C(=O)O`, the insulin secretion stimulation in assay [1] was -0.1%. Also, the viability decrease in assay [2] was 0.3%. Also, the tube area decrease in assay [3] is -8.2%. For the same compound, the GLP1 secretion stimulation in assay [4] is 1.3%. Also, in assay [5], the inhibition of viability was -15.1%. For the same compound, the viability decrease (inhibition) in assay [6] is 42.1%; in assay [7], -1.1%. In assay [8], the inhibition was -7.56%.
